# Measurements published in PubChem BioAssay.
# Activity calls are given as the source filed them.
# Tests used:
# [1] = system: Plasmodium falciparum Sir2 (PF13_0152, Sir2A); test: Plasmodium falciparum Sir2A binding compounds – biochemical, small-molecule microarray, 635 nm fluorescence, primary screen (AID 1098); details: fluorescence 635 nm, higher = more signal;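 also: score merges spot fluorescence intensity with its signal-to-noise ratio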
# [2] = probe aDKK1 binding to arrayed compounds – biochemical, biotinylated probe, 635/667 nm fluorescence, primary screen (AID 1099); details: small-molecule microarray, higher = more signal;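 also: score merges 667nm spot fluorescence with signal to noise across triplicate slides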
# [3] = probe aCHRDL2 binding to arrayed compounds – biochemical, biotinylated probe, 635/667 nm fluorescence, primary screen (AID 1100); details: small-molecule microarray, higher = more signal
# [4] = change in splice reporter luminescence, either direction, cell-based, HEK293, spliceosome inhibition project, primary screen (AID 1101); details: HEK293 splicing luciferase reporter, 24 h, higher = more signal, called active from +8 up or from −8 down;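 also: HEK293 cells carrying a splicing-competent luciferase reporter gene; test concentration not given here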
# [5] = molecular target: Fibroblast growth factor 10 (Homo sapiens) (UniProt O15520); test: compounds binding fibroblast growth factor 10 – biochemical, small-molecule microarray, 635 nm fluorescence, primary screen (AID 1102); details: FGF10 binding, fluorescence 635 nm, higher = more signal
# Fibroblast growth factor 10 (Homo sapiens), sequence (O15520 whole entry, looked up): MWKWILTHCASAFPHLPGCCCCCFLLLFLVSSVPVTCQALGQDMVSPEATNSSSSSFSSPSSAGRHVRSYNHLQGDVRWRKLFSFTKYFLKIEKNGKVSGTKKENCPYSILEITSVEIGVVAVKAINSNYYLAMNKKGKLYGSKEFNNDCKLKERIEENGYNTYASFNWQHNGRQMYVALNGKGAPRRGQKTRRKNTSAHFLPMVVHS
# [6] = system: glycogen synthase kinase-3 (GSK3A per assay name; protocol says GSK3B); test: compounds binding glycogen synthase kinase-3 – biochemical, small-molecule microarray, 635 nm fluorescence, GSK3A, primary screen (AID 1103); details: fluorescence 635 nm, higher = more signal; also: the record names both GSK3A and GSK3B
# [7] = molecular target: Epidermal growth factor receptor (Homo sapiens) (UniProt P00533); test: compounds binding epidermal growth factor receptor – biochemical, small-molecule microarray, 635 nm fluorescence, primary screen (AID 1104); details: EGFR binding, higher = more signal;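 also: score merges 667 nm emission intensity with spot signal to noise over triplicate slides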
# Epidermal growth factor receptor (Homo sapiens), sequence (P00533 whole entry, looked up): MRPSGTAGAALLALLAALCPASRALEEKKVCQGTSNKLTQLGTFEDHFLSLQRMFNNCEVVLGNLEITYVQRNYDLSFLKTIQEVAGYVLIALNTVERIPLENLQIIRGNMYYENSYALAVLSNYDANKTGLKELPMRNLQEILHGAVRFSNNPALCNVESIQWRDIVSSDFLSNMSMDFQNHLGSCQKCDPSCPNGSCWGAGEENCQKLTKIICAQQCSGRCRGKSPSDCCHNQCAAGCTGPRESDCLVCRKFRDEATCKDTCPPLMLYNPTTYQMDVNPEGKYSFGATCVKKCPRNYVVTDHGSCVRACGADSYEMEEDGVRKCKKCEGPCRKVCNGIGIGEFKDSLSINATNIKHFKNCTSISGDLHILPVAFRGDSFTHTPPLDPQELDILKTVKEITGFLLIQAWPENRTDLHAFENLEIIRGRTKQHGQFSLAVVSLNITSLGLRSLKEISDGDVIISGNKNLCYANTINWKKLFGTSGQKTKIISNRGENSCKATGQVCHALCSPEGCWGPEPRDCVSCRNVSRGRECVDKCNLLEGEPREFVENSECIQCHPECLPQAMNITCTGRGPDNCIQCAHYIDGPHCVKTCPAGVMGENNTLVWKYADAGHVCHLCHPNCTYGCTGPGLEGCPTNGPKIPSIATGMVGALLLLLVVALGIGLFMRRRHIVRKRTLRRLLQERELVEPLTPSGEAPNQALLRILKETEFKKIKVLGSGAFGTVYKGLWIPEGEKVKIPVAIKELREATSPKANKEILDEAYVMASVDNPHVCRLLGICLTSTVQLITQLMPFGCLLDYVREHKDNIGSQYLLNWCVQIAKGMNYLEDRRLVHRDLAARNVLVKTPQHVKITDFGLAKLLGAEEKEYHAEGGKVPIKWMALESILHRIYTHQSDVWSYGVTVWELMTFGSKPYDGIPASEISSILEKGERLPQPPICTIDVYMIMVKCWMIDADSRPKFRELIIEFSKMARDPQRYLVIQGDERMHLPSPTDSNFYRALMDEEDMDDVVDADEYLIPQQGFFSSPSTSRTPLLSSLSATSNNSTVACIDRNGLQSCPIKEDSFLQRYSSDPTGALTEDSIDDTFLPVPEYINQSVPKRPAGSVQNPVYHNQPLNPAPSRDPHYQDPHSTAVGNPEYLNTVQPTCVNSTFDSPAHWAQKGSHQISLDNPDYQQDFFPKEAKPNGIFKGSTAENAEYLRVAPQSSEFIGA
# [8] = molecular target: Follistatin-related protein 3 (Homo sapiens) (UniProt O95633); test: compounds binding follistatin-related protein 3 – biochemical, small-molecule microarray, 635 nm fluorescence, primary screen (AID 1105); details: FSTL3 binding, higher = more signal;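 also: score merges emission near 667 nm and signal to noise per printed spot across three slides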
# Follistatin-related protein 3 (Homo sapiens), sequence (O95633 whole entry, looked up): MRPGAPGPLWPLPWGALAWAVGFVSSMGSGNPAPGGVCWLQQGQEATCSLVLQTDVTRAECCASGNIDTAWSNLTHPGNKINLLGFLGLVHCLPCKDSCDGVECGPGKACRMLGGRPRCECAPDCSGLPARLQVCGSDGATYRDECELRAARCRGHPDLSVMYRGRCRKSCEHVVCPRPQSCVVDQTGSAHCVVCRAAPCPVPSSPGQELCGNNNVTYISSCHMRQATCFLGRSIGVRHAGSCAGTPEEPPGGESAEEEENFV
# [9] = molecular target: Dickkopf-related protein 1 (Homo sapiens) (UniProt O94907); test: small molecules binding DKK1 protein – biochemical, small-molecule microarray, 635 nm fluorescence scan, primary screen (AID 1106); details: higher = more signal;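 also: score merges emission near 667 nm with signal to noise over three replicate slides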
# Dickkopf-related protein 1 (Homo sapiens), sequence (O94907 whole entry, looked up): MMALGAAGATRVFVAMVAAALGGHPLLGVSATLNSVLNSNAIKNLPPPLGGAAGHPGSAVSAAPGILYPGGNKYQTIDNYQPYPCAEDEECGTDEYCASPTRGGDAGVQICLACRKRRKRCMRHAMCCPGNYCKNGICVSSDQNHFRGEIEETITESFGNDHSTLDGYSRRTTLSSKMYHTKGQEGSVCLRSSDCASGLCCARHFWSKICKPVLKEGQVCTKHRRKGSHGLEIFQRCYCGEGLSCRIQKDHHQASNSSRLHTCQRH
# [10] = system: Inhibin beta A chain (activin A); test: small molecules binding activin A – biochemical, small-molecule microarray, 635 nm fluorescence scan, primary screen (AID 1107); details: INHBA, higher = more signal;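 also: mouse activin A protein probed at 4.33 µg/mL on printed slides; score merges bound-protein fluorescence near 667 nm with spot signal-to-noise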
# [11] = system: Human papillomavirus type 1a protein E7 (residues 44-93); test: small molecules binding HPV E7 44-93 – biochemical, small-molecule microarray, residues 44-93, 635 nm fluorescence, primary screen (AID 1108); details: fluorescence 635 nm, higher = more signal;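 also: E7 fragment applied at 1 µg/mL in TBST for 1 h at 4 C; score combines spot fluorescence with its signal to noise ratio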
# [12] = hepatitis C replication reporter changes, two-sided – Huh7 cells, luciferase reporter, HCV replication inhibitor project, primary screen (AID 1109); details: Huh7 HCV replicon luciferase reporter, 48 h; higher = more signal;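 also: huh7 hepatoma cells harbouring a luciferase neomycin HCV replicon reporter; luciferase luminescence as measure of HCV replicon replication; test concentration not given here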
# [13] = molecular target: Left-right determination factor 2 (Homo sapiens) (UniProt O00292); test: small molecules binding LEFTY2 protein – biochemical, small-molecule microarray, 635 nm fluorescence scan, primary screen (AID 1110); details: higher = more signal
# Left-right determination factor 2 (Homo sapiens), sequence (O00292 whole entry, looked up): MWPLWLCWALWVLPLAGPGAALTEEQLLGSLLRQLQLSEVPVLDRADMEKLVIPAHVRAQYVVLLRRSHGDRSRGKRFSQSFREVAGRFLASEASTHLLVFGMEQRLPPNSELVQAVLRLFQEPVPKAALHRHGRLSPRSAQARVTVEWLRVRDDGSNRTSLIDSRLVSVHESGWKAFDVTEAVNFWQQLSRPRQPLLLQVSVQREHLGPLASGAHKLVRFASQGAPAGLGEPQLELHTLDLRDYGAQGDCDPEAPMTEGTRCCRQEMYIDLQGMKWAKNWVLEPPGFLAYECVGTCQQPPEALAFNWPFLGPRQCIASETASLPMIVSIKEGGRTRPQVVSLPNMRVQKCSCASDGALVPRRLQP
# [14] = molecular target: Calmodulin-1 (Homo sapiens) (UniProt P0DP23); test: small molecules binding calmodulin-1 with EGTA – biochemical, small-molecule microarray, Cy5-labelled CALM1, profiling panel (AID 1111); details: Cy5-CALM1 binding fluorescence, higher = more signal;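 also: labelled calmodulin applied in Tris saline Tween buffer holding calcium plus EGTA and DTT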
# [15] = molecular target: Calmodulin-1 (Homo sapiens) (UniProt P0DP23); test: small molecules binding Ca-loaded calmodulin-1 – biochemical, small-molecule microarray, Cy5-labelled CALM1, plus calcium, artefact control for SMM control-protein annotation, profiling panel (AID 1112); details: Cy5-CALM1 binding fluorescence, higher = more signal;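 also: score merges spot fluorescence with signal to noise from triplicate slides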
# [16] = probe aWnt5a binding to arrayed compounds – biochemical, biotinylated probe, 635/667 nm fluorescence, primary screen (AID 1113); details: small-molecule microarray, higher = more signal;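 also: score merges 667 nm fluorescence intensity with signal-to-noise per printed feature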
# [17] = probe aShh binding to arrayed compounds – biochemical, biotinylated probe, 635/667 nm fluorescence, primary screen (AID 1114); details: small-molecule microarray, higher = more signal;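 also: probe is biotin-labelled aShh protein from a stem cell growth factor screen; measures binding of labelled protein to compounds printed on the slide; score merges feature fluorescence at 667 nm with signal-to-noise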
# [18] = probe aNog binding to arrayed compounds – biochemical, biotinylated probe, 635/667 nm fluorescence, primary screen (AID 1115); details: small-molecule microarray, higher = more signal;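 also: probe is biotinylated aNog protein used at 0.15 µg/mL for 1 h at 4 C; z-score combines 667 nm fluorescence of each spot with its signal to noise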
# [19] = molecular target: Torsin-1A-interacting protein 1 (Homo sapiens) (UniProt Q5JTV8); test: compound microarray binding of lysate hLAP1 – cell lysate, small-molecule microarray, COS7 lysate, 635/667 nm fluorescence, primary screen (AID 1116); details: 635 nm fluorescence, higher = more signal
# Torsin-1A-interacting protein 1 (Homo sapiens), sequence (Q5JTV8 whole entry, looked up): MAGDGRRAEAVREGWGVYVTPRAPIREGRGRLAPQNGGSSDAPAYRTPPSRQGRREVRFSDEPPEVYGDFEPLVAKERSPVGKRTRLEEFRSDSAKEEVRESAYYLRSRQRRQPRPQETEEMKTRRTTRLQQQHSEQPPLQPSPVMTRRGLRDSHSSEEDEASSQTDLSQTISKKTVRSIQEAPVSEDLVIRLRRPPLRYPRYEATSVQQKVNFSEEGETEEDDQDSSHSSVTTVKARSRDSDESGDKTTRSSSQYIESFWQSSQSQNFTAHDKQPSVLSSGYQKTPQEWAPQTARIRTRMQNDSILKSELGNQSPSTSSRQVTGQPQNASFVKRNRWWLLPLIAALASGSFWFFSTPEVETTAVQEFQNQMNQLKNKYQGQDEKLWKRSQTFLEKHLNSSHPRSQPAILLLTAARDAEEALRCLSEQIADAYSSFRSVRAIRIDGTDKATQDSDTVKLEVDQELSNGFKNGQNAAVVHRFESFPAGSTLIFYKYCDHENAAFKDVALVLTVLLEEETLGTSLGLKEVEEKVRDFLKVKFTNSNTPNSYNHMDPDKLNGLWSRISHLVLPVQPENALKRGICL
# [20] = molecular target: Alpha-bungarotoxin (Bungarus multicinctus) (UniProt P60615); test: compounds binding labelled alpha-BTX control protein – biochemical, small-molecule microarray, Alexa647 label, 635/667 nm fluorescence, artefact control for SMM control protein annotation, profiling panel (AID 1117); details: alpha-BTX-A647 binding fluorescence, higher = more signal
# Alpha-bungarotoxin (Bungarus multicinctus), sequence (P60615 whole entry, looked up): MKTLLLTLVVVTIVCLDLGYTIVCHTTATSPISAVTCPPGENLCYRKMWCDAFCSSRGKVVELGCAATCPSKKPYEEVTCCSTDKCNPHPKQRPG
compound,measurement,setting,value
COC(=O)c1c(CC[C@@H](CO)NC(=O)N2CCC[C@H]2Cn2cc(-c3ccccn3)nn2)oc(C(C)=O)c1C(=O)OC,composite z-score,[1],1.23
same,composite z-score,[2],-0.238
same,composite z-score,[3],-0.337
same,z-score,[4],-1.25 (inactive)
same,composite z-score,[5],0.0437
same,composite z-score,[6],0.209
same,composite z-score,[7],0.0417
same,composite z-score,[8],-0.144
same,composite z-score,[9],-0.17
same,composite z-score,[10],0.113
same,composite z-score,[11],0.0413
same,z-score,[12],-1.03
same,composite z-score,[13],-0.219
same,composite z-score,[14],-0.209
same,composite z-score,[15],-0.747
same,composite z-score,[16],-0.152
same,composite z-score,[17],-0.0474
same,composite z-score,[18],-0.0418
same,composite z-score,[19],-0.219
same,composite z-score,[20],-0.0614
COc1ccc(C(=O)O[C@H]2CC[C@]3(C)C4=C(CCC3C2(C)C)[C@]2(C)CC[C@H]([C@H](C)CCCC(C)C)[C@@]2(C)CC4)cc1 (stereo not given in full),composite z-score,[1],0.0931
same,composite z-score,[2],-0.287
same,composite z-score,[3],-0.384
same,z-score,[4],-0.968 (inactive)
same,composite z-score,[5],0.205
same,composite z-score,[6],0.751
same,composite z-score,[7],0.302
same,composite z-score,[8],0.561
same,composite z-score,[9],0.458
same,composite z-score,[10],0.225
same,composite z-score,[11],-0.0389
same,z-score,[12],0.606
same,composite z-score,[13],0.567
same,composite z-score,[14],-0.459
same,composite z-score,[15],-0.83
same,composite z-score,[16],-0.0792
same,composite z-score,[17],-0.0553
same,composite z-score,[18],-0.0242
same,composite z-score,[19],0.0921
same,composite z-score,[20],-0.086
C=CCNC(=O)[C@@H]1[C@H]2C(=O)O[C@H](c3ccccc3)[C@H](c3ccccc3)N2[C@H](c2ccccc2OCCO)[C@@]12C(=O)N(C(=O)OCCOC)c1ccc(C#CCNC(N)=O)cc12,composite z-score,[1],1.43
same,composite z-score,[2],0.0834
same,composite z-score,[3],0.447
same,z-score,[4],-0.938 (inactive)
same,composite z-score,[5],0.738
same,composite z-score,[6],0.581
same,composite z-score,[7],0.444
same,composite z-score,[8],0.921
same,composite z-score,[9],-0.0253
same,composite z-score,[10],0.38
same,composite z-score,[11],1.36
same,z-score,[12],-1.19
same,composite z-score,[13],0.213
same,composite z-score,[14],1.58
same,composite z-score,[15],0.27
same,composite z-score,[16],-0.0196
same,composite z-score,[17],-0.739
same,composite z-score,[18],0.658
same,composite z-score,[19],0.96
same,composite z-score,[20],1.76
C=CCN1C(=O)[C@]2(O[C@H](CCO)[C@@H]([Si](C)(C)c3ccc(OC)cc3)[C@@H]2C)c2cc(N3CCCCC3=O)ccc21,composite z-score,[1],0.914
same,composite z-score,[2],0.0375
same,composite z-score,[3],0.0217
same,z-score,[4],-1.69 (inactive)
same,composite z-score,[5],0.849
same,composite z-score,[6],0.549
same,composite z-score,[7],0.286
same,composite z-score,[8],0.918
same,composite z-score,[9],0.147
same,composite z-score,[10],0.247
same,composite z-score,[11],1.44
same,z-score,[12],-4.11
same,composite z-score,[13],0.0651
same,composite z-score,[14],0.856
same,composite z-score,[15],0.352
same,composite z-score,[16],-0.0977
same,composite z-score,[17],0.147
same,composite z-score,[18],0.431
same,composite z-score,[19],0.957
same,composite z-score,[20],1.19
CCOC(=O)C[C@H]1[C@H](OC(=O)c2cc3ccccc3oc2=O)[C@@H](NC(=O)C2CCCCC2)c2cc(OCCCO)ccc2N1C(=O)c1ccccc1,composite z-score,[1],0.784
same,composite z-score,[2],-0.23
same,composite z-score,[3],-0.377
same,z-score,[4],-1.45 (inactive)
same,composite z-score,[5],0.995
same,composite z-score,[6],0.692
same,composite z-score,[7],0.593
same,composite z-score,[8],0.708
same,composite z-score,[9],0.5
same,composite z-score,[10],0.707
same,composite z-score,[11],0.992
same,z-score,[12],-0.947
same,composite z-score,[13],0.493
same,composite z-score,[14],-0.105
same,composite z-score,[15],-0.236
same,composite z-score,[16],-0.0405
same,composite z-score,[17],-0.138
same,composite z-score,[18],-0.266
same,composite z-score,[19],0.294
same,composite z-score,[20],-0.0403
[N-]=[N+]=NCc1ccccc1[C@H]1OC(c2ccc(OCCCO)cc2)=N[C@@]1(Cc1ccccc1)C(=O)NCc1ccccc1,composite z-score,[1],0.173
same,composite z-score,[2],0.646
same,composite z-score,[3],0.894
same,z-score,[4],1.09 (inactive)
same,composite z-score,[5],0.672
same,composite z-score,[6],1.27
same,composite z-score,[7],0.169
same,composite z-score,[8],0.231
same,composite z-score,[9],-0.238
same,composite z-score,[10],-0.151
same,composite z-score,[11],0.296
same,z-score,[12],-2.19
same,composite z-score,[13],0.0739
same,composite z-score,[14],1.45
same,composite z-score,[15],0.727
same,composite z-score,[16],0.075
same,composite z-score,[17],0.22
same,composite z-score,[18],0.683
same,composite z-score,[19],0.881
same,composite z-score,[20],0.761
CC(C)c1ccc(NN2C(C(O)c3cc(C(F)(F)F)cc(C(F)(F)F)c3)C=CC3C(=O)N(c4ccccc4)C(=O)C32)cc1 (stereo not given),composite z-score,[1],0.91
same,composite z-score,[2],0.74
same,composite z-score,[3],0.8
same,z-score,[4],-0.753 (inactive)
same,composite z-score,[5],-0.329
same,composite z-score,[6],0.543
same,composite z-score,[7],-0.911
same,composite z-score,[8],-0.486
same,composite z-score,[9],-0.551
same,composite z-score,[10],0.655
same,composite z-score,[11],1.35
same,z-score,[12],-0.748
same,composite z-score,[13],-0.931
same,composite z-score,[14],1.55
same,composite z-score,[15],0.647
same,composite z-score,[16],-0.0704
same,composite z-score,[17],0.37
same,composite z-score,[18],0.897
same,composite z-score,[19],0.831
same,composite z-score,[20],0.817
COC(=O)[C@@]1(Cc2ccccc2)[C@H]2c3cc(C(=O)N4CCCC4)n(CC4CC4)c3C[C@H]2CN1C(=O)c1ccccc1,composite z-score,[1],1.23
same,composite z-score,[2],1.48
same,composite z-score,[3],1.16
same,z-score,[4],-2.08 (inactive)
same,composite z-score,[5],0.596
same,composite z-score,[6],1.29
same,composite z-score,[7],0.436
same,composite z-score,[8],1.17
same,composite z-score,[9],-0.23
same,composite z-score,[10],1.16
same,composite z-score,[11],1.39
same,z-score,[12],-2.17
same,composite z-score,[13],0.192
same,composite z-score,[14],1.13
same,composite z-score,[15],0.697
same,composite z-score,[16],0.647
same,composite z-score,[17],0.834
same,composite z-score,[18],2.57
same,composite z-score,[19],0.079
same,composite z-score,[20],0.615
COc1ccc([Si](C)(C)[C@@H]2[C@@H](CC(=O)N3Cc4ccccc4C[C@H]3CO)O[C@]3(C(=O)N(C)c4c(Br)cc(C)cc43)[C@H]2C)cc1,composite z-score,[1],0.859
same,composite z-score,[2],-0.0347
same,composite z-score,[3],-0.311
same,z-score,[4],-2.12 (inactive)
same,composite z-score,[5],1.33
same,composite z-score,[6],0.954
same,composite z-score,[7],0.968
same,composite z-score,[8],1.08
same,composite z-score,[9],0.685
same,composite z-score,[10],1.13
same,composite z-score,[11],1.37
same,z-score,[12],-4.43
same,composite z-score,[13],0.637
same,composite z-score,[14],0.0208
same,composite z-score,[15],0.235
same,composite z-score,[16],0.0078
same,composite z-score,[17],-0.0793
same,composite z-score,[18],-0.454
same,composite z-score,[19],0.418
same,composite z-score,[20],1.01
CN(C)CCCNC(=O)[C@@]1(c2ccc([N+](=O)[O-])cc2)CC(=O)N(C2CCCCC2)[C@@H]1c1ccc(CO)cc1I,composite z-score,[1],1.12
same,composite z-score,[2],-0.116
same,composite z-score,[3],0.736
same,z-score,[4],-3.68 (inactive)
same,composite z-score,[5],-0.341
same,composite z-score,[6],1.28
same,composite z-score,[7],-0.0949
same,composite z-score,[8],0.381
same,composite z-score,[9],-0.212
same,composite z-score,[10],0.462
same,composite z-score,[11],1.41
same,z-score,[12],-3.46
same,composite z-score,[13],-0.104
same,composite z-score,[14],-0.0828
same,composite z-score,[15],-0.245
same,composite z-score,[16],-0.0721
same,composite z-score,[17],-0.147
same,composite z-score,[18],-0.606
same,composite z-score,[19],0.46
same,composite z-score,[20],1.03
